Laboratory results taken from the supplement of paper PMC11732987, “Enantioselective OTUD7B fragment discovery through chemoproteomics screening and high-throughput optimisation” (Communications Chemistry, 2025).

How the values were obtained:
Experiment in all cases: log2 ratio of Biotin-Ahx-Ub-VS probe labelling (fragment/DMSO); higher = less target engagement (more negative = stronger competition), active = hit call of the paper (q ≤ 0.05, log2 ratio ≤ -1)
Conditions in all cases: compound concentration: 200 uM; treatment time: 3 h
[1] = target: T1, USP19 (UniProt O94966)
T1 sequence (whole entry): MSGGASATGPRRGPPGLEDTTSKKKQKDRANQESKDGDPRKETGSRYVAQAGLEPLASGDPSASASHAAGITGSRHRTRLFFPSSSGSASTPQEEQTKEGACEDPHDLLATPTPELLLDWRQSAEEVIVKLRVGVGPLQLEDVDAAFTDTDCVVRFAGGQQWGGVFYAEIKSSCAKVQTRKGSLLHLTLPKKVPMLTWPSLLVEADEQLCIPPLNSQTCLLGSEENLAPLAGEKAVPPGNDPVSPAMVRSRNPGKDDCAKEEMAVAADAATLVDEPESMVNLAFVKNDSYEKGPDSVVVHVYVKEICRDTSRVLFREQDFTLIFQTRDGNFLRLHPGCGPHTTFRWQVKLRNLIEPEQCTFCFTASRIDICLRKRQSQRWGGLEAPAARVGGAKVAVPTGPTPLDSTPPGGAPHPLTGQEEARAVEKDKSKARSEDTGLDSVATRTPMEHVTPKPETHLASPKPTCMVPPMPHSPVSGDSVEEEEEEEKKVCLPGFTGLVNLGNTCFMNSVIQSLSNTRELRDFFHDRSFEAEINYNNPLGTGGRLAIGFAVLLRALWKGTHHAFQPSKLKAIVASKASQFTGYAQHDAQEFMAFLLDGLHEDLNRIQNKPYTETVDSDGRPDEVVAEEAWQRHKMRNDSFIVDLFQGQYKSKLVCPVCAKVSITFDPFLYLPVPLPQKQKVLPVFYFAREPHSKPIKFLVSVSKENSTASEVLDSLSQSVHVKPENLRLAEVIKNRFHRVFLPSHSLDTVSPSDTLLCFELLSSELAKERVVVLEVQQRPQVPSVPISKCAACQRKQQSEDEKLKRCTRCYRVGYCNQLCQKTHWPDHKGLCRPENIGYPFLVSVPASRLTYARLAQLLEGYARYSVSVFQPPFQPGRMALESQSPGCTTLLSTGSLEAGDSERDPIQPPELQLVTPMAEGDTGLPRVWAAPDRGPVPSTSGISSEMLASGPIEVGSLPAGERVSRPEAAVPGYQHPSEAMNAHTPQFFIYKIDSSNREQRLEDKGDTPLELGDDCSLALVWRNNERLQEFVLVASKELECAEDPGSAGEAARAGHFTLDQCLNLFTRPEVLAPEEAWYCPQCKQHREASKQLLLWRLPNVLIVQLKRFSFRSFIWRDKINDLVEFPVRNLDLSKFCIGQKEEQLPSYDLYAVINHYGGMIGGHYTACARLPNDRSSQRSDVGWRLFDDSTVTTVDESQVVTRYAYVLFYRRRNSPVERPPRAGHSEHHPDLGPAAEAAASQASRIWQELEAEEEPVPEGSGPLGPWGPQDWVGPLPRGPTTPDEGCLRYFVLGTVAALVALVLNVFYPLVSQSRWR
Summary of the method: (§1)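 Labelling with Biotin-Ahx-Ub-VS (0.5 µM final, 1 h) followed a 3 h triplicate treatment of HEK293T lysate (495 µg per sample, Tris/CHAPS/IGEPAL buffer with protease inhibitors) with fragment at 200 µM or vehicle. Labelled DUBs were NeutrAvidin-enriched, digested with LysC and trypsin, and run by diaPASEF LC-MS/MS. The values, average log2 fragment/vehicle ratios by unpaired t-test, come from global-median-normalised Spectronaut label-free quantities. Proteins with ≥2 unique peptides were used.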

[2] = target: T2, USP22 (UniProt Q9UPT9)
T2 sequence (whole entry): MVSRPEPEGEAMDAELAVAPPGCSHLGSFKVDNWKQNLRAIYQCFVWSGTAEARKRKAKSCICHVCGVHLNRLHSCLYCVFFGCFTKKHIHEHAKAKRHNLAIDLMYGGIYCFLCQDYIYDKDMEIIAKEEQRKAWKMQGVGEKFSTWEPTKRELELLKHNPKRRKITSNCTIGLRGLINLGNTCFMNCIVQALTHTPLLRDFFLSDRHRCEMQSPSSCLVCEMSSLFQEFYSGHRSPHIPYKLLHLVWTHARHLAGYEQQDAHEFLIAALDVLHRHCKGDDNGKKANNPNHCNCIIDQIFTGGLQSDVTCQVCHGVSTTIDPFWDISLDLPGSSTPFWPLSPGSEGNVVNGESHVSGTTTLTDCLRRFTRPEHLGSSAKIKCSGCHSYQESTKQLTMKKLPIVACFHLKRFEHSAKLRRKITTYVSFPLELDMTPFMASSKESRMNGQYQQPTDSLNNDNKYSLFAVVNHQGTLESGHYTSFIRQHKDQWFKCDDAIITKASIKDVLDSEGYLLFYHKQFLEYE
Summary of the method: as §1

[3] = target: USP24 (UniProt Q9UPU5)
Summary of the method: as §1

[4] = target: T3, USP25 (UniProt Q9UHP3)
T3 sequence (whole entry): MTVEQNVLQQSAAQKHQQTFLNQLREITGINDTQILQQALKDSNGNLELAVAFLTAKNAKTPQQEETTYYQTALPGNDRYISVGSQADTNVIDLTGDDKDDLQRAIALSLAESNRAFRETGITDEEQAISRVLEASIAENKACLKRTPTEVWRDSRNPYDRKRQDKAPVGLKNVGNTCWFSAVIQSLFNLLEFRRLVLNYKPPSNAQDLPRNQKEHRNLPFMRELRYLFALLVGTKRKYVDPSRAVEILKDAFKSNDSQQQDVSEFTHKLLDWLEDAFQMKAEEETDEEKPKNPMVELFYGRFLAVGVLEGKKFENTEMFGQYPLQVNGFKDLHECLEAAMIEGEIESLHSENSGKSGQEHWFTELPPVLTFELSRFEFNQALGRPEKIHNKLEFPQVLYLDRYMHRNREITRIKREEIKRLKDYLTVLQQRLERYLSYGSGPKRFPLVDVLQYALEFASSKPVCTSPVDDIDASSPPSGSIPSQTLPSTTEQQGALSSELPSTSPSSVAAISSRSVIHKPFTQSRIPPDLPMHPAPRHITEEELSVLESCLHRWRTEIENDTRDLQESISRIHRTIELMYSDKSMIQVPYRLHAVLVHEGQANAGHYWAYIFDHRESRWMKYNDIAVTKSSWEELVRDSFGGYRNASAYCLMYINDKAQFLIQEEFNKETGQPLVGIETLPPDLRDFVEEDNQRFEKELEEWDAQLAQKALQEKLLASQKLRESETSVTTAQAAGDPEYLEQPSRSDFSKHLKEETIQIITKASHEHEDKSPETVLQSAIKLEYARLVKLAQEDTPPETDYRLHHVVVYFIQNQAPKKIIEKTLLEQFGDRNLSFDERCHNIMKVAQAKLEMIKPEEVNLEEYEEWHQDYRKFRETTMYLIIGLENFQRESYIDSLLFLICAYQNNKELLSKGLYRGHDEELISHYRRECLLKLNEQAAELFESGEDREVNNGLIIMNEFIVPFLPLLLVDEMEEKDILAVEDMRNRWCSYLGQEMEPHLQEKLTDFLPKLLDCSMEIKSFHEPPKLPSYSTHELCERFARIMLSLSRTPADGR
Summary of the method: as §1

[5] = target: T4, USP28 (UniProt Q96RU2)
T4 sequence (whole entry): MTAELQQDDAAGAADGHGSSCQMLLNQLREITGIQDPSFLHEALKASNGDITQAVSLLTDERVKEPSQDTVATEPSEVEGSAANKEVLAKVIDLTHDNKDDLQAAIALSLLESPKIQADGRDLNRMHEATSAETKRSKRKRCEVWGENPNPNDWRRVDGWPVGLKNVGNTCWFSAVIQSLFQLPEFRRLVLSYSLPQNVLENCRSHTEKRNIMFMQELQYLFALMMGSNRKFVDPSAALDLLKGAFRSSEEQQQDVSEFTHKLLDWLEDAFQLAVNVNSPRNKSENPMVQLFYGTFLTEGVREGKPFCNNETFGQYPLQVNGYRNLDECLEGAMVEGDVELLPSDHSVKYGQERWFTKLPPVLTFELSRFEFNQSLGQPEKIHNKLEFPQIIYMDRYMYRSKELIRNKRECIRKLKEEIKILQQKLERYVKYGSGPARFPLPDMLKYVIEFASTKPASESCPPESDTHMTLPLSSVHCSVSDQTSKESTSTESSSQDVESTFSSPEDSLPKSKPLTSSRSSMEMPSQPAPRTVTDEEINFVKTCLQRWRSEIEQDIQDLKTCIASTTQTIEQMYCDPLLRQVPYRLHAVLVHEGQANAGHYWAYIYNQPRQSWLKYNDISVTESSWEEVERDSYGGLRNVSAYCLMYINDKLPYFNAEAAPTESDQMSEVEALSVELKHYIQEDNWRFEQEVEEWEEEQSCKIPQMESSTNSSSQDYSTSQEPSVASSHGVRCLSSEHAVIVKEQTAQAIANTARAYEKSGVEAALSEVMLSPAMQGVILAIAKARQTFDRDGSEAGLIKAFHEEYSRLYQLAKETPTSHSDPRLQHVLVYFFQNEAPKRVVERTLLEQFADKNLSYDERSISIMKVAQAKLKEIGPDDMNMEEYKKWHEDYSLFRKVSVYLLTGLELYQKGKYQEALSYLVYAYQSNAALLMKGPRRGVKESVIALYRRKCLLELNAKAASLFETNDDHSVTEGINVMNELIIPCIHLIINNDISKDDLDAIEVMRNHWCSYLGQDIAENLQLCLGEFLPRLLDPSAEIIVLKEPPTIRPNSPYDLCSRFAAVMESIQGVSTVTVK
Summary of the method: as §1

Measured: log2 ratio of Biotin-Ahx-Ub-VS probe labelling

USP24, sequence (Q9UPU5 whole entry): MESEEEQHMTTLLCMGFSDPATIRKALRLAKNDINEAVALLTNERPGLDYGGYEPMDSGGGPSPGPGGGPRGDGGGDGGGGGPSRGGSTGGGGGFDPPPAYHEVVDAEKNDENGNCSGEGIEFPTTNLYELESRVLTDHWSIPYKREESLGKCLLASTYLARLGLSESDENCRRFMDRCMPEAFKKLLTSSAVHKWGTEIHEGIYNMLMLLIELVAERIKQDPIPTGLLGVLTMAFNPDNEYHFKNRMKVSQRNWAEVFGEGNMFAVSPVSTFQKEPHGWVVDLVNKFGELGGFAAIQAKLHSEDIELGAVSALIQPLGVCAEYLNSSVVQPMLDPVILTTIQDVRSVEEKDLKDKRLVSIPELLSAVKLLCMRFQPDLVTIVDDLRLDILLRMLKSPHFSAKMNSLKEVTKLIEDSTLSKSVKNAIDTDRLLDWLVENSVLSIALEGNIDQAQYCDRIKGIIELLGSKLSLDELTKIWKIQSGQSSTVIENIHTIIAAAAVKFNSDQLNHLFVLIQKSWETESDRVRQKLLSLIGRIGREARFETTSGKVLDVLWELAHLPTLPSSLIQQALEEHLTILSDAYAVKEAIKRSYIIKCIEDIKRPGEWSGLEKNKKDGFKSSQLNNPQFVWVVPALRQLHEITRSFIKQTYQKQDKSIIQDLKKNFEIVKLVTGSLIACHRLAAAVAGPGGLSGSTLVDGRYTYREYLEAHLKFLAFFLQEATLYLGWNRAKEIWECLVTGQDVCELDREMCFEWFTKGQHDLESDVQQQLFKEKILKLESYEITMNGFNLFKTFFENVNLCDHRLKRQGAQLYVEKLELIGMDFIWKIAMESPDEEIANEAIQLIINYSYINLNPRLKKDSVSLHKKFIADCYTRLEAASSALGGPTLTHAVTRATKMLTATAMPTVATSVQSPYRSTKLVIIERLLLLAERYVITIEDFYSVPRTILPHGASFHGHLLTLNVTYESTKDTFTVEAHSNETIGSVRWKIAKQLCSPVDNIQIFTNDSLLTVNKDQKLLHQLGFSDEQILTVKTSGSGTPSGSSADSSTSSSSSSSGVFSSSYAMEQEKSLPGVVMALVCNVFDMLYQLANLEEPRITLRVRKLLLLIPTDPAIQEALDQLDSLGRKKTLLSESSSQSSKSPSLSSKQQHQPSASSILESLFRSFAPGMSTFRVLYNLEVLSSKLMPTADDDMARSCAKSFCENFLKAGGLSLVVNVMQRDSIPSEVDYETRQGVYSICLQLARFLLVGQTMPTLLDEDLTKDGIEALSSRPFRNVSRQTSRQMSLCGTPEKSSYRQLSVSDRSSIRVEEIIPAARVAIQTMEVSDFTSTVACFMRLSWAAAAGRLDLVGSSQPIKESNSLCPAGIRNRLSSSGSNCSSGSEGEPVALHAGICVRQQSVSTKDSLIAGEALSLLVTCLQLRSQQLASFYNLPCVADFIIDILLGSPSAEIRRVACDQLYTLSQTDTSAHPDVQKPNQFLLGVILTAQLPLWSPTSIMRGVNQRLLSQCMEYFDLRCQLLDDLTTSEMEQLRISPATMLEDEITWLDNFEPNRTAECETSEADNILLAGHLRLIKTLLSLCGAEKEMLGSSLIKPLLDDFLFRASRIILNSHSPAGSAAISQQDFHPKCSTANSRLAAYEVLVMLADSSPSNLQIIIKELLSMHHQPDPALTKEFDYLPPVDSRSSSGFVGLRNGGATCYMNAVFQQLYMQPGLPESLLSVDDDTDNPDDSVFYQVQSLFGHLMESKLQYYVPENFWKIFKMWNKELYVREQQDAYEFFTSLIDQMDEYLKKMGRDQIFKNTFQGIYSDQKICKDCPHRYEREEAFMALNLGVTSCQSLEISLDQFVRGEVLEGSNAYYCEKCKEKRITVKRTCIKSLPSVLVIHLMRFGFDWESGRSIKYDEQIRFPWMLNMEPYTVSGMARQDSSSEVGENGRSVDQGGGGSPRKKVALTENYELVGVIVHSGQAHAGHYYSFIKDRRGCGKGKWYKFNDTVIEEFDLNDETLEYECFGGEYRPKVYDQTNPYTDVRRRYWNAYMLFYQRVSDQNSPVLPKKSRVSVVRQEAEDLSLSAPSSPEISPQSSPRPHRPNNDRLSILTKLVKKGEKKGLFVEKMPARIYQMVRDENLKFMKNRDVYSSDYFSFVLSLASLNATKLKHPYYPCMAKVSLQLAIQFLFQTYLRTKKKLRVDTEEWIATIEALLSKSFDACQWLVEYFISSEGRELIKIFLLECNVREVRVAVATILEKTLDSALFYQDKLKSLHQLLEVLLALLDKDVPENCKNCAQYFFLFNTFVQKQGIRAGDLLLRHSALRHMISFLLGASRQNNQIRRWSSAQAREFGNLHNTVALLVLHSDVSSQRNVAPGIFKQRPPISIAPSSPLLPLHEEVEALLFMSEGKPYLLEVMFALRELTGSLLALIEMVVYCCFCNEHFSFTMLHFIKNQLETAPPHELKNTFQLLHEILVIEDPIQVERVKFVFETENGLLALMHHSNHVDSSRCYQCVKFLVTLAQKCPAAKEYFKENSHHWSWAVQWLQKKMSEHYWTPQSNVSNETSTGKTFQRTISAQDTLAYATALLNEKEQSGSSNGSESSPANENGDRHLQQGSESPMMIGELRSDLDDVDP

COc1ccccc1C(C)NC(=O)CCl (stereo not given)
inactive: [1] -0.243 | [2] -0.46 | [3] -0.363 | [4] -0.536 | [5] -0.666
